From the supplement of paper PMC10646978
± gives the standard deviation.

Key:
Settings in all cases: modulator concentration 10 µM
[1] = system: RAW-Dual (murine macrophage reporter line); assay: NF-kB reporter (SEAP) activity fold change vs agonist alone; higher = enhanced NF-kB activity
Method in brief: (§1)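 In 384-well plates holding 50 000 RAW-Dual murine macrophage reporter cells per well, compound at 10 μM final was pre-incubated for 1 hour at 37 °C, after which a PRR agonist was added overnight. Supernatant SEAP read with QUANTI-Blue at 620 nm absorbance reported NF-κB, and Lucia luciferase read with QUANTI-Luc luminescence reported IRF. Fold change values come from dividing each reporter signal by the mean of agonist-only control wells on the same plate, averaged over replicate plates with propagated errors.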

[2] = system: RAW-Dual (murine macrophage reporter line); assay: IRF reporter (Lucia luciferase) activity fold change vs agonist alone; higher = enhanced IRF activity
Method in brief: as §1

[3] = system: RAW-Dual (murine macrophage reporter line); assay: viability score (confluency relative to resting cells, overnight) (fraction); higher = more viable, active = viable (0.7 or more)
Method in brief: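 Compound was added at a final 10 μM to RAW-Dual macrophages in 384-well plates and left overnight. Confluency was imaged with IncuCyte, and two masks were generated in IncuCyte software over all imaged wells. Each viability score is confluency relative to resting cells, and a compound met the cutoff only when both masks were above 70% of resting cells.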

[4] = agonist: CpG ODN 1826 0.5 ug/mL

Row | SMILES | NF-kB reporter [1, 4] | NF-kB reporter ([1]; agonist: LPS 0.1 ug/mL) | NF-kB reporter ([1]; agonist: MPLA […]) | IRF reporter ([2]; agonist: 3'3'-cGAMP 10 ug/mL) | IRF reporter ([2]; agonist: LPS 0.1 ug/mL) | IRF reporter ([2]; agonist: MPLA […]) | viability score [3]
1 | O=C(NN=Cc1sc2ccccc2c1Cl)c1ccncc1 | 0.918 ± 0.08 | 1.02 ± 0.091 | 0.931 ± 0.058 | 0.808 ± 0.028 | 1.5 ± 0.14 | 1.14 ± 0.11 | 1.01 (active)
2 | CN(C)c1ccc(O)c2c1C[C@H]1C[C@H]3[C@H](N(C)C)C(O)=C(C(N)=O)C(=O)[C@@]3(O)C(O)=C1C2=O.Cl | 0.96 ± 0.072 | 0.927 ± 0.052 | 0.959 ± 0.03 | 1.36 ± 0.37 | 1.04 ± 0.14 | 1.09 ± 0.17 | 0.999 (active)
3 | O=C(Nc1nc2cccc(-c3ccc(CN4CCS(=O)(=O)CC4)cc3)n2n1)C1CC1 | 0.0988 ± 0.0077 | 0.639 ± 0.07 | 0.873 ± 0.05 | 0.79 ± 0.047 | 0.851 ± 0.2 | 0.845 ± 0.25 | 0.834 (active)
4 | Cc1c(-c2ccccc2)oc2c(C(=O)OCCN3CCCCC3)cccc2c1=O.Cl | 1.21 ± 0.31 | 1.01 ± 0.075 | 0.977 ± 0.067 | 0.883 ± 0.052 | 1.35 ± 0.22 | 1.35 ± 0.16 | 1.01 (active)
5 | COC(=O)c1ccc2c(c1)NC(=O)/C2=C(\Nc1ccc(N(C)C(=O)CN2CCN(C)CC2)cc1)c1ccccc1 | 1.34 ± 0.2 | 1.18 ± 0.27 | 1.02 ± 0.063 | 0.325 ± 0.024 | 0.851 ± 0.14 | 0.474 ± 0.041 | 0.998 (active)
6 | CS(=O)(=O)N1CC(C(=O)N2CCN(c3cccc(Cl)c3Cl)CC2)C1 | 1.16 ± 0.065 | 1.08 ± 0.12 | 0.985 ± 0.027 | 0.906 ± 0.035 | 0.935 ± 0.082 | 0.958 ± 0.13 | 0.999 (active)
7 | Cc1cc(NC2CCCC2)nc2ccccc12 | 0.798 ± 0.21 | 1.48 ± 0.12 | 1.91 ± 0.27 | 1.12 ± 0.068 | 1.88 ± 0.28 | 2.72 ± 0.43 | 0.608 (inactive)
8 | Clc1cccc(Nc2nc(-c3ccccn3)cs2)c1 | 0.881 ± 0.15 | 0.379 ± 0.2 | 0.597 ± 0.18 | 0.537 ± 0.092 | 0.658 ± 0.2 | 0.658 ± 0.23 | 0.246 (inactive)
9 | CCOCCn1c(C2CCN(CCc3ccc(C(C)(C)C(=O)O)cc3)CC2)nc2ccccc21 | 1.29 ± 0.34 | 0.976 ± 0.065 | 1 ± 0.098 | 0.925 ± 0.034 | 1.08 ± 0.13 | 1.04 ± 0.13 | 0.521 (inactive)
10 | CC(=O)Oc1ccc(C(=O)Nc2ccccc2Br)cc1 | 0.856 ± 0.068 | 1.01 ± 0.092 | 0.877 ± 0.066 | 0.953 ± 0.049 | 1.08 ± 0.2 | 0.904 ± 0.26 | 0.992 (active)
11 | CN(C)c1ccc(C=NN2C(=O)c3cccc4cccc(c34)C2=O)cc1 | 1 ± 0.21 | 1.1 ± 0.092 | 0.964 ± 0.11 | 1 ± 0.032 | 1.28 ± 0.23 | 1.36 ± 0.17 | 1 (active)
12 | C=Cc1c(C)c2cc3nc(cc4[nH]c(cc5nc(cc1[nH]2)C(C)=C5CCC(=O)O)c(CCC(=O)OC)c4C)[C@@]1(C)C3=CC=C(C(=O)OC)C1C(=O)OC (stereo partly specified) [Prestw-1105] | 0.611 ± 0.075 | 0.869 ± 0.069 | 1.17 ± 0.16 | 0.131 ± 0.018 | 0.642 ± 0.13 | 0.457 ± 0.16 | 0.669 (inactive)
13 | Cc1nnc(NC(=O)c2ccccc2C(=O)O)s1 | 0.982 ± 0.13 | 0.969 ± 0.063 | 0.983 ± 0.051 | 1.11 ± 0.28 | 1.01 ± 0.055 | 1.04 ± 0.085 | 0.998 (active)
